# Test results: PubChem BioAssay AID504848 (National Center for Advancing Translational Sciences (NCATS), 2011)
# The campaign covered roughly 2,300 compounds. About 1,400 (61%) were called active. Inconclusive results (about 29%) are left out. The call rests on the fitted dose curve; in most records, active means well fitted inhibition curve with a large enough effect; inconclusive means small, poorly fitted or top-dose-only effect, or effect the other way; inactive means no such curve, though single readings can be large or run the other way. The set was probably picked from earlier hits. The list shows a part of the results.
# Assay: Confirmation screen for delayed death inhibitors of the malarial parasite plastid, 96 hour incubation; further: nearly all actives have a fitted effect of over 60% in size
# Conditions: P. falciparum luciferase growth in erythrocytes; series mostly up to 28.7 µM
# How it was run: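 Two-generation (96 h, 37 C) exposure of P. falciparum carrying an integrated firefly luciferase reporter in erythrocytes, 0.1% parasitemia and 2% hematocrit final, Albumax-supplemented RPMI. Luminescence decrease measures growth inhibition.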
# Potency means the concentration at half of the fitted maximal effect.
row,SMILES,Potency
1,COc1cc(/C=C2\CC(C(C)(C)C)C/C(=C\c3cc(OC)c(OC)c(OC)c3)C2=O)cc(OC)c1OC (stereo not drawn),3.16 µM (active)
2,Cc1nn(-c2ccccc2)c(N2CCCC2)c1/C=N/NC(=O)c1ccccc1O,3.98 µM (active)
3,Cc1c(NC(=S)NC(=O)C(C)(C)C)c(=O)n(-c2ccccc2)n1C,inactive
4,O=C(Nc1nnc(SCc2ccc(F)cc2)s1)c1ccccn1,2.82 µM (active)
5,CCN(CC)c1ccc(-c2sc(Nc3ccccc3)n[n+]2-c2ccc(F)cc2)cc1,12.6 µM (active)
6,CCCCOc1ccc(NC2=NC3(CCCC3)N=C(N)N2)cc1,0.708 µM (active)
7,CCc1ccccc1Nc1nc(N)nc(COC(=O)CCNS(=O)(=O)c2ccccc2)n1,12.6 µM (active)
8,O=C1NC(=Nc2ccccc2)S/C1=C\c1ccccc1,11.2 µM (active)
9,Cc1ccccc1OCC(=O)NCCC1=CCCCC1,inactive
10,O=C(c1ccc(Br)cc1)C(CN1CCOCC1)c1ccccc1 (stereo not drawn),3.98 µM (active)
11,O=c1[nH]c(=O)n(Cc2ccco2)c2c1C(C(F)(F)F)(C(F)(F)F)N=C(CCc1ccccc1)N2,6.31 µM (active)
12,CC(C)(C)c1ccc(C(O)CCCN2CCC(C(O)(c3ccccc3)c3ccccc3)CC2)cc1 (stereo not drawn),11.2 µM (active)
13,O=S(=O)(CC(CN1CCCCC1)N1CCCCC1)c1ccccc1 (stereo not drawn),7.94 µM (active)
14,COc1ccc(OC)c(NC(=O)c2nc(S(=O)(=O)Cc3ccccc3)ncc2Cl)c1,inactive
15,COC(=O)c1ccc(NC(=O)c2cccc(NC(=O)c3ccccc3)c2)cc1,7.94 µM (active)
16,Cc1nc(-c2ccccn2)sc1C(=O)Nc1ccc(Cl)c(Cl)c1,inactive
17,CCc1c(C(=O)NCCc2cccc(C)c2)[nH]c(C)c1C(C)=O,12.6 µM (active)
18,Cc1noc(C)c1C(=O)Nc1nc(-c2ccc(F)cc2)cs1,inactive
19,CCOC(=O)C(=Cc1ccccc1OC)C(=O)OCC,12.6 µM (active)
20,CCOC(=O)CNC(c1ccccc1)c1cc(Br)ccc1NC(=O)CCN1CCOCC1 (stereo not drawn),11.2 µM (active)

row,SMILES,Potency
1,NC(=O)COc1ccc(NC(=O)CC23CC4CC(CC(C4)C2)C3)cc1,11.2 µM (active)
2,CC1Cc2ccccc2N1CC(=O)Nc1ccc2c(c1)OCCCO2 (stereo not drawn),15.8 µM (active)
3,COc1cc2c(cc1NC(=O)c1ccc(C(C)(C)C)cc1)CCCC2,12.6 µM (active)
4,Cc1ccc(NC2CCCN(C(=O)CSc3ccncc3)C2)cc1C (stereo not drawn),12.6 µM (active)
5,COCCNC(=O)/C(C#N)=C/C=C/c1ccccc1[N+](=O)[O-],10 µM (active)
6,O=C(NC1CCN(Cc2ccccc2)CC1)C1CCN(c2nnc(-n3cccc3)s2)CC1,5.01 µM (active)
7,O=C(Nc1cc(Cl)ccc1N1CCCC1)C1=NN(c2ccccc2)C(=O)CC1,12.6 µM (active)
8,CCCC(=O)NC(c1ccccc1)c1c(O)ccc2ccccc12 (stereo not drawn),4.47 µM (active)
9,COc1cccc(/C=N/N2CCN(C3c4ccccc4-c4ccccc43)CC2)c1O,14.1 µM (active)
10,COc1cccc(NC(=O)CN2C(=O)NC3(CCCc4ccccc43)C2=O)c1 (stereo not drawn),3.98 µM (active)
11,COc1cc2c(cc1OC)[C@@H](NC(=O)C(C)C)[C@H](OCc1ccccc1)C2,inactive
12,Cc1cc(=O)nc2c3ccccc3n(CC(=O)NCCC3=CCCCC3)n12,8.91 µM (active)
13,Cc1ccc(S(=O)(=O)N2CCN(C(=O)c3cc(S(=O)(=O)N(C)C)ccc3N3CCCC3)CC2)c(C)c1,8.91 µM (active)
14,O=C(NC1CCCN(Cc2ccc(Cl)cc2)C1)c1cnc2ccccn2c1=O (stereo not drawn),11.2 µM (active)
15,N#C/C(=C\C=C\c1ccccc1[N+](=O)[O-])C(=O)NC1CCCCC1,5.01 µM (active)
16,O=c1[nH]c(C2CCN(S(=O)(=O)c3cccc([N+](=O)[O-])c3)CC2)nc2c1nnn2Cc1ccccc1,8.91 µM (active)
17,CCCNC(=O)c1ccc(S(=O)(=O)c2ccc(OC)cc2)c([N+](=O)[O-])c1,5.01 µM (active)
18,Cn1nnnc1Sc1ncnc2scc(-c3cccc(S(C)(=O)=O)c3)c12,12.6 µM (active)
19,Cn1c(Cc2cccc3ccccc23)nnc1SCc1ccc([N+](=O)[O-])cc1,12.6 µM (active)
20,COc1ccc(/C=C2\CCc3ccccc3C2=O)cc1CN1CCOCC1,15.8 µM (active)

row,SMILES,Potency
1,O=S(=O)(c1ccc(Cl)c(Cl)c1)c1snnc1-c1ccccc1,7.94 µM (active)
2,CCc1nc(SCC(=O)Nc2ccccc2OC)c2c(C)c(C)sc2n1,12.6 µM (active)
3,Cc1cccc2c1NC(=O)/C2=C\C(=O)c1cccs1,inactive
4,O=C(NCCN1CCOCC1)c1ccc(Cl)c(S(=O)(=O)N2CCCCC2)c1,14.1 µM (active)
5,O=C(c1ccc(S(=O)(=O)Cc2ccccc2Cl)c([N+](=O)[O-])c1)N1CCOCC1,3.98 µM (active)
6,COc1ccccc1OCC(=O)Nc1cc(Cl)ccc1Oc1ccccc1,inactive
7,CCCCC1(c2ccc(F)cc2)NC(=O)N(CC(=O)N2CCN(C(=O)c3ccco3)CC2)C1=O (stereo not drawn),12.6 µM (active)
8,Cc1cc(C)n(CC(O)COc2ccccc2)n1 (stereo not drawn),0.891 µM (active)
9,CCCCN(C)CCNC(=O)c1cc2c(=O)[nH]c3ccccc3c2n1C,12.6 µM (active)
10,COc1ccc2cc3[n+](cc2c1OC)CCc1cc2c(cc1-3)OCO2,0.501 µM (active)
11,Cc1ccc(OCCn2cc(C(=S)N3CCCC3)c3ccccc32)cc1C,14.1 µM (active)
12,COc1cc(C(=O)Nc2ccc(S(=O)(=O)Nc3cc(C)on3)cc2)cc(OC)c1OC,inactive
13,COC(=O)[C@@]12CCCN1[C@H](c1ccc(-c3cccc(Cl)c3)c(OC)c1)[C@H]1C(=O)N(C)C(=O)[C@H]12,1.12 µM (active)
14,CCc1nn2c(=O)cc(COc3cccc(NC(=O)c4ccco4)c3)nc2s1,10 µM (active)
15,O=C(CC1Sc2ccccc2NC1=O)OCc1cc(=O)oc2cc(O)ccc12 (stereo not drawn),7.08 µM (active)
16,O=C(NCc1cccnc1)/C(=C\c1ccc(-c2cccc(Cl)c2)o1)S(=O)(=O)c1ccccc1,7.94 µM (active)
17,Cc1oc(/C=N/NS(=O)(=O)c2ccccc2)cc1Br,inactive
18,CCCCCCCn1c(=O)c(C(=O)OC)c(N)c2ccccc21,6.31 µM (active)
